# Screening data deposited in PubChem by National Center for Advancing Translational Sciences (NCATS).
# TDP43 rescue: TDP-43 toxicity inhibition in yeast. TDP-43 expressing yeast growth rescue, BacTiter-Glo, 24 h. Potency, µM (series often up to 46.1 µM), without a hit: top-dose growth rescue (activation), most hits filed as activators. actives 1.8% (n = 410,000). AID 652104; note: % of control where 0% means no effect; nearly all actives have a fitted effect of over 50% in size
#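 In this qHTS, compounds that restore growth of yeast expressing TDP-43 appear as activators. Cells (OD600=0.02, galactose medium, raffinose-pregrown) are incubated with compound 24 hr at 30 deg C and growth is quantified by BacTiter-Glo.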
# Abeta rescue: compounds reversing amyloid beta toxicity in yeast; yeast expressing A-beta42, growth rescue, OD600, 48 h; response scale: 0% DMSO, 100% iron-clioquinol control; actives 0.063% (n = 410,000); Potency, µM (highest dose often 46.1 µM), actives largely listed as activators; note: nearly all actives have a fitted effect of over 55% in size
#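 Yeast growth medium received pinned compounds, then yeast cells expressing toxic A-beta were added; plates incubated at 30 C for 48 hr. Growth read as absorbance at 600 nm, normalized to DMSO and equimolar FeCl3 plus clioquinol controls.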
# ClpP mod: qHTS Assay for Activators of ClpP. actives 1.9% (n = 340,000). purified B. subtilis ClpP, FRET peptide cleavage, 20 min. ATP-dependent Clp protease proteolytic subunit (Bacillus subtilis (strain 168)), P80244. Potency, µM (highest dose often 57.5 µM), for the others: top-dose activity change, negative = active; active = well fitted falling curve with a large enough effect; inconclusive = small, poorly fitted or top-dose-only effect; inactive = no such curve, though single readings can be large or run the other way; note: the source files actives as falling curves though it sought activators and does not explain the sign; nearly all actives have a fitted effect of over 65% in size
# Target sequence (P80244 whole entry, looked up): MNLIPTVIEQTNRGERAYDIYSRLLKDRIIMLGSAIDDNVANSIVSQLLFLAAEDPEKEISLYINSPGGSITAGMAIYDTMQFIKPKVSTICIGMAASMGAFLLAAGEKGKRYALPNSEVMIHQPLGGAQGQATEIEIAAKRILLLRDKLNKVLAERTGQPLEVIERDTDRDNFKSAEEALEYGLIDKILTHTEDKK
#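 Buffer: 100 mM Tris/HCl pH8, 100 mM KCl, 0.05% low protease BSA, 2.5% glycerol, 0.01% Tween-20. ClpP 10 microg/mL final; 20 min RT; delta FRET normalized to ADEP and DMSO controls.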
# Mm-Cpn inhibitor: M. maripaludis TRiC chaperonin inhibition; purified Mm-Cpn ATPase, ADP Transcreener TR-FRET; Potency, µM (doses to about 76.9 µM), for inactives: top-dose activity, negative = inhibition, most hits filed as inhibitors; actives 0.031% (n = 330,000); AID 504842; note: % is set by controls: 0 for no effect and ±100 for the full control effect; nearly all actives have a fitted effect of over 80% in size
#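 ATPase turnover read by TR-FRET ADP competition (Eu cryptate antibody/ADP-d2, 665/590 nm): 10uM ATP final, 25nM Mm-CPN final, 30 min 37degC after 10-min compound preincubation, pH 7.4 Tris/KCl/MgCl2/DTT buffer.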
# FUS yeast rescue: rescues growth of FUS-expressing yeast; S. cerevisiae FUS-expressing, growth rescue, OD600, 24 h; actives 0.24% (n = 390,000); Potency, µM (doses to about 76.6 µM), most hits filed as activators; AID 1347120;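 note: plate controls were DMSO vehicle for no effect and reference control for full effect; nearly all actives have a fitted effect of over 55% in size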
#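 Compound concentration series was pinned onto galactose-induced FUS-expressing yeast seeded at OD 0.005. Plates sat 24hr at 30C; absorbance at 600 nm gave growth. DMSO served as background control.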
# aSyn rescue: inhibitors of alpha-synuclein toxicity in yeast. Yeast expressing alpha-synuclein, growth rescue, BacTiter-Glo, 24 h. Potency, µM (top dose mostly 46.1 µM), inactives show at the highest dose growth rescue (activation), most hits filed as activators. actives 0.14% (n = 370,000). AID 652106; note: % of control where 0% means no effect; nearly all actives have a fitted effect of over 65% in size
#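 Screening used galactose-induced yeast with toxic alpha-synuclein levels, exposed to compound for 24 hr at 30 deg C. Cell growth, read with BacTiter-Glo luminescence, gave the measured signal.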
# The depositor's hits bear a star; i = inactive; ? = inconclusive; · = no result shown; ! = a repeat was not active; [ ] = another dose, or the depositor's remark. Rows were chosen to be rich in hits. Some 3.6% of all compounds tested hit in one or more screens of this group. Unless noted, calls come from the whole dose curve; as a rule, active = well fitted curve in the direction sought with a large enough effect; inconclusive = small, poorly fitted or top-dose-only effect, or another doubt; inactive = no such curve, though single readings can be large; an effect the other way counts as inactive or inconclusive. Potency is the fitted concentration of half-maximal effect.
SMILES,TDP43 rescue,Abeta rescue,ClpP mod,Mm-Cpn inhibitor,FUS yeast rescue,aSyn rescue
Cc1ccc(-n2cc3c(-c4cccc(Br)c4)nnc(C)c3n2)cc1,?,i,-4.9%,0.2%,?,-0.1%
Cc1snc(SCC(=O)c2ccc(F)cc2)c1C#N,?,i,·,-5.6%,i,21.7%
FCCCOc1ccc(-c2ccnc3ncnn23)cc1,22.4µM*,i,1.4%,-10.5%,i,3.5%
COc1ccc(-n2cc(C(=O)c3cc(Cl)ccc3O)cc(C#N)c2=O)cc1,?,i,·,0.0%,i,7.1%
CCOC(=O)c1ccc(N2C(=O)C3C(C2=O)C(C(=O)c2ccc(Cl)cc2)N2CCCC32)cc1 (stereo not given),-1.1%,i,-4.2%,-2.0%,12.6µM*,3.2%
CC1CCc2nc3ncn(Cc4ccccc4F)c(=O)c3cc2C1 (stereo not given),18.7%,i,-3.0%,·,i,·
COc1ccc(C)c2sc(N3CCN(C(=O)c4ccco4)CC3)nc12,22.4µM*,i,-3.8%,·,i,·
O=C(NC(=S)NCc1ccccc1)c1ccccc1F,?,i,-2.6%,-0.7%,i,·
COc1ccc(CNc2ncnc3c2[nH]c2ccccc23)cc1,-20.1%,i,·,0.0%,?,1.3%
Cc1onc(-c2ccccc2)c1C(=O)OCCOc1ccc([N+](=O)[O-])cc1[N+](=O)[O-],12.6µM*,i,-2.3%,3.5%,i,13.8%
Cn1c2ccccc2c2cc(C(=O)O)ccc21,?,i,-8.8%,0.1%,i,7.6%
COc1cccc(CNC(=O)c2cccc(Br)c2)c1,22.4µM*,i,0.8%,?,i,-20.1%
CC(C)c1ccc(NC(=O)COc2ccccc2)cc1,10µM*,i,-0.9%,-0.1%,i,-6.6%
O=C(NCc1cccs1)c1cnc2ccccn2c1=O,-6.2%,i,25.1µM*,1.6%,i,0.1%
CC(=O)Nc1cccc(-c2nnc(SCC(=O)c3cc([N+](=O)[O-])ccc3Br)o2)c1,1.3%,i,0.6%,·,i,·
CCCCC/C=C/C1=CC(=O)C[C@H](c2ccc(OC)c(OC)c2)C1,35.5µM*,i,-1.7%,1.9%,?,?
CC(=O)Nc1ccc(/C=C/c2ccccn2)cc1,·,·,-12.3%,·,·,·
COC(=O)c1cc(-c2cccc(C#N)c2)c(=O)n2c1CCC2,·,·,·,·,i,·
COCCCN(C(C)=O)c1nc(-c2ccc(OC)cc2)cs1,11.2µM*,i,5.2%,0.2%,i,-6.1%
CCC(C)[C@H](NC(=O)OC(C)(C)C)C(=O)N/N=C/C1=Cc2ccccc2OC1 (stereo not given in full),-18.9%,i,?,-1.7%,28.2µM*,0.0%
CCC(C)C(=O)Nc1nnc(CCc2ccccc2)s1 (stereo not given),20µM*,?,0.6%,-0.4%,i,5.7%
COc1cc(NC(=O)NC2CCCCN(Cc3ccc(Cl)cc3)C2=O)cc(OC)c1 (stereo not given),·,·,·,·,i,·
Cc1ccc2oc(-c3ccco3)nc2c1,1.2%,i,11.2µM*!,0.4%,i,0.9%
O=C(COc1ccc(F)cc1)Nc1nnc(-c2ccncc2)s1,5.1%,i,25.1µM*,-6.9%,i,-1.5%
CCOc1ccc(NC(=O)CCN2CCN(S(=O)(=O)c3cc(Cl)ccc3OC)CC2)cc1,16.2%,i,28.2µM*,0.8%,i,-0.5%
SMILES,TDP43 rescue,Abeta rescue,ClpP mod,Mm-Cpn inhibitor,FUS yeast rescue,aSyn rescue
O=C(Oc1cccc2cccnc12)c1ccco1,-78.7%,i,1.4%,-9.3%,i,-1.2%
COc1ccc(-c2noc(-c3ccc(Cl)cc3[N+](=O)[O-])n2)cc1OC,21.4%,i,28.2µM*,-0.6%,·,5.3%
Fc1cccc(-n2ncc3c2ncn2nc(Cc4ccccc4)nc32)c1,25.2%,i,-11.9%,·,i,·
CC(C)CCN1C(=O)c2ccc(C(=O)OCC(=O)N(CC(C)C)C3CCS(=O)(=O)C3)cc2C1=O (stereo not given),-12.2%,i,1.2%,0.1%,31.6µM*,-4.4%
Cc1c(Cl)cccc1NC(=O)CSc1nc(=O)n(Cc2ccncc2)c2c1CCC2,-19.1%,i,-2.0%,·,i,·
FC(F)(F)c1cccc(CNC(=S)Nc2ccccc2)c1,8.7%,i,·,-4.6%,i,-15.6%
CCc1nn(C(C)C(=O)N2CCN(c3cccc(C(F)(F)F)c3)CC2)c(=O)c2cc3occc3n12 (stereo not given),?,i,-6.7%,·,i,·
O=S(=O)(c1cccc(C(F)(F)F)c1)N1CCN(c2nc(-c3cccs3)nc3cc(Cl)ccc23)CC1,·,·,·,·,·,-1.7%
O=C(N/N=C\C=C\c1ccco1)c1cc(-c2ccc3ccccc3c2)n[nH]1,16.4%,i,-0.6%,1.3%,?,17.8µM*
COc1cccc(C2CC(c3cccc(Br)c3)n3ncnc3N2)c1 (stereo not given),20µM*,i,0.0%,-1.1%,i,9.4%
Cc1ccc(N2CCN(Cc3nnc(-c4ccccc4F)o3)CC2)c(C)c1,16.8%,i,-1.5%,·,i,·
COc1cccc(NS(=O)(=O)c2ccc(Br)s2)c1,?,i,-3.9%,1.2%,i,2.6%
O=C1CCCc2c1cc(C(=O)O)c(=O)n2-c1ccccc1,6.9%,i,·,0.2%,i,0.0%
COC(=O)c1sc2cnccc2c1N,8.2%,i,14.1µM*,-1.3%,i,0.1%
O=C(c1ccc2c(=O)n3c(nc2c1)CCCCC3)N1CCN(c2cccc(Cl)c2)CC1,35.5µM*,i,0.2%,0.4%,?,0.8%
Cn1c(=O)c(-c2ccccc2)nc2ccccc21,5.9%,i,25.1µM*,-7.0%,i,4.5%
COc1cc2nc(N3CCCN(C)CC3)nc(N(C)C)c2cc1OC,·,·,4.8%,·,·,-2.3%
CCOC(=O)[C@]12CCCC3=C1N(CCC3)C(=O)[C@@H](CC(=O)N1CCCC1)C2,·,·,·,·,i,·
CCOc1ccc(CCNC(=O)C2CCCN(S(=O)(=O)N(C)c3ccc(F)cc3)C2)cc1 (stereo not given),7.3%,i,0.8%,·,i,·
